Measurements: PubChem BioAssay AID1745853 (National Center for Advancing Translational Sciences (NCATS), 2022)
Where “and” joins values, the source holds several entries; their conditions need not be identical. Identical values can stand only once. In all, about 25,000 compounds went through this assay and about 970 (3.9%) were called active. Not shown: some 8% with an inconclusive outcome. The rule behind the calls is not given here. Many of the other results were omitted from the sample, so actives are more common in it than they were.

How the values were obtained:
Test in all cases: Primary Screen for Target Class Profiling of Small Molecule Inhibitors of Methyltransferases
[1] = molecular target: Catechol O-methyltransferase (Homo sapiens) (UniProt P21964); details: purified enzyme, MTase-Glo SAH luminescence; activity change, negative = inhibition: at 40 µM, stronger effect = lower value; outcome: 40 uM
Description: (§1) PI: Matthew D. Hall Ph.D. and Quinlin M. Hanson Ph.D.
(§2) National Center for Advancing Translational Sciences (NCATS)
(§3) National Institute of Health (NIH), Rockville, MD
(§4) Target class profiling (TCP) is a chemical biology approach amenable to investigating understudied biological targets. TCP is achieved by developing a generalizable assay platform and applying it to screen a curated set of compound libraries against representative members of a target class. Small molecule methyltransferases (SMMTase) are a subclass of methyltransferase that act on metabolites to modulate signaling pathways, metabolize xenobiotics, or balance the available methyl pool. We screened four curated libraries totaling 27,574 unique compounds against the SMMTases nicotinamide N-methyltransferase (NNMT), phenylethanolamine N-methyltransferase (PNMT), histamine N-methyltransferase (HNMT), glycine N-methyltransferase (GNMT), catechol O-methyltransferase (COMT), and guanidinoacetate N-methyltransferase (GAMT). The data generated by this TCP can be leveraged for informed tool molecule development. For example, in the associated publication we identified a chemotype of HNMT-selective inhibitors. Additionally, we identified a putative SMMTase-selective inhibitor with potential as a tool molecule for studying broader methyltransferase biology.
(§5) High-through put screening assays were developed at the National Center for Advancing Translational Science (NCATS) for the enzymes NNMT, PNMT, HNMT, GNMT, COMT, and GAMT. Enzymatic activity was measured as a function of SAM cofactor conversion using the MTase Glo kit (Promega) for all enzymes. All assays were performed in 1536-well format with substrates and SAM concentrations at KM values. Enzyme concentration and assay timing were optimized for 10-20% SAM conversion. Initial screening of 27,574 compounds was done as single-point assays using the highest compound concentration (40 uM). […] These compounds were replated in 11-point dose response and assayed against NNMT, PNMT, HNMT, GNMT, COMT, GAMT, and a counter-assay. The IC50 and efficacy (maximal response) values were determined for each dose-response curve. These values are also accounted for in the area under the curve (AUC) values.
(§6) PROTOCOL TABLE (as described by Inglese J, Shamu CE and Guy RK. 2007)
(§7) SEQUENCE No. (e.g., 1, 2, 3, etc.); […] (e.g., Cells, Incubation, Reagent, etc.); VALUE; DESCRIPTION.
(§8) 1; Reagent; 2 uL; SMMTase Enzyme (2x) in reaction buffer, columns 1- 48.
(§9) 2; Reagent; 1 uL; SAM (4x) in reaction buffer, columns 1-48.
(§10) 3; Controls; 23 nL; DMSO in column 4; sinefungin in DMSO (0 uM - 40 uM) in 7-point 1:2 dilution series (n = 2) in column 2.
(§11) 4; Compounds; 23 nL; Columns 5-48.
(§12) 5; Reagent; 1 uL; Substrate (4x) in reaction buffer, columns 2-48.
(§13) 6; Time; 20-30 min; Incubation.
(§14) 7; Reagent; 1 uL; MTase-Glo reagent (5X), columns 1-48.
(§15) 8; Time; 30 min; Incubation.
(§16) 9; Reagent; 5 uL; MTase-Glo Detection reagent, columns 1-48.
(§17) 10; Time; 30 min; Incubation, luminescence evolution.
(§18) 11; Detection; Luminescence; ViewLux uHTS Microplate Imager (PerkinElmer).
(§19) NOTES (numbers refer to Sequence numbers above)
(§20) 1, 2, 5. White Medium Binding Greiner 1536-well plates (Cat #789175-F, Greiner Bio-One, Monroe, NC); Reaction buffer: 50 mM Tris, pH 8.0, 3 mM MgCl2, 1 mM EDTA, 50 mM NaCl, 1 mM DTT, and 0.1 mg/mL BSA. Evaporation was prevented by covering assay plates with metal lids containing holes to allow gas diffusion.
(§21) 1. Six SMMTase were profiled: HNMT, GNMT, PNMT, COMT, NNMT, GAMT
(§22) 5. The corresponding substrate was used for each enzyme: HNMT - 5.3 uM Histamine; GNMT - >500 uM Glycine; PNMT - 16.2 uM Norephinephrine; COMT - 13.7 uM Norephinephrine; NNMT - 3.8 uM Nicotinamide; GAMT - 2.5 uM Guanidinoacetate.6, 8, 10. Room temperature
(§23) 6. Final reaction conditions: 10 nM COMT, 5 uM SAM, 15 uM norepinephrine, 50 mM Tris, pH 8.0, 3 mM MgCl2, 1 mM EDTA, 50 mM NaCl, 1 mM DTT, and 0.1 mg/mL BSA; refer to tables 2 and S1 for specific timing.
8. […]

[2] = molecular target: Glycine N-methyltransferase (Homo sapiens) (UniProt Q14749); details: purified enzyme, MTase-Glo SAH luminescence; measured here: GNMT inhibition; at 40 µM; stronger effect = lower value
Description: as §1, §2, §3, §4, §5, §6, §7, §8, §9, §10, §11, §12, §13, §14, §15, §16, §17, §18, §19, §20, §21, §22, §23
8. […]

[3] = molecular target: Guanidinoacetate N-methyltransferase (Homo sapiens) (UniProt Q14353); details: purified enzyme, MTase-Glo SAH luminescence; measured here: GAMT inhibition; at 40 µM; stronger effect = lower value
Description: as §1, §2, §3, §4, §5, §6, §7, §8, §9, §10, §11, §12, §13, §14, §15, §16, §17, §18, §19, §20, §21, §22, §23
8. […]

[4] = molecular target: Histamine N-methyltransferase (Homo sapiens) (UniProt P50135); details: purified enzyme, MTase-Glo SAH luminescence; measured here: HNMT inhibition; at 40 µM; stronger effect = lower value
Description: as §1, §2, §3, §4, §5, §6, §7, §8, §9, §10, §11, §12, §13, §14, §15, §16, §17, §18, §19, §20, §21, §22, §23
8. […]

[5] = molecular target: Nicotinamide N-methyltransferase (Homo sapiens) (UniProt P40261); details: purified enzyme, MTase-Glo SAH luminescence; measured here: NNMT inhibition; at 40 µM; stronger effect = lower value
Description: as §1, §2, §3, §4, §5, §6, §7, §8, §9, §10, §11, §12, §13, §14, §15, §16, §17, §18, §19, §20, §21, §22, §23
8. […]

[6] = molecular target: Phenylethanolamine N-methyltransferase (Homo sapiens) (UniProt P11086); details: purified enzyme, MTase-Glo SAH luminescence; measured here: PNMT inhibition; at 40 µM; stronger effect = lower value
Description: as §1, §2, §3, §4, §5, §6, §7, §8, §9, §10, §11, §12, §13, §14, §15, §16, §17, §18, §19, §20, §21, §22, §23
8. […]
% is set by controls: 0 for no effect and ±100 for the full control effect.

Phenylethanolamine N-methyltransferase (Homo sapiens), sequence (P11086 whole entry, looked up): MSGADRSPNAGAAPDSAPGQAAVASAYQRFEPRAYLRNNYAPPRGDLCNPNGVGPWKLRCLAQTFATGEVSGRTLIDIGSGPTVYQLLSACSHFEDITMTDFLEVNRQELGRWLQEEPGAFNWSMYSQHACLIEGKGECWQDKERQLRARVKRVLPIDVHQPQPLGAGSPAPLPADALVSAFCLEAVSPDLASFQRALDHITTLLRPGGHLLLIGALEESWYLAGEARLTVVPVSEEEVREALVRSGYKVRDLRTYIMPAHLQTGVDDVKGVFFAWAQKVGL
Histamine N-methyltransferase (Homo sapiens), sequence (P50135 whole entry, looked up): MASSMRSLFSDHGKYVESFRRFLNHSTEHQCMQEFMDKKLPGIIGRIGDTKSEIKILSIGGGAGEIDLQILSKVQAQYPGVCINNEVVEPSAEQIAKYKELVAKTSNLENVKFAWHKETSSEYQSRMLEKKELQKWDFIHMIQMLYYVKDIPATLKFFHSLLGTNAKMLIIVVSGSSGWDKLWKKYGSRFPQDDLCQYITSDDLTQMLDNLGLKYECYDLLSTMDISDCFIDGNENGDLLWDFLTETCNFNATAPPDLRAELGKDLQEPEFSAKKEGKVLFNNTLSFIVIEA
Catechol O-methyltransferase (Homo sapiens), sequence (P21964 whole entry, looked up): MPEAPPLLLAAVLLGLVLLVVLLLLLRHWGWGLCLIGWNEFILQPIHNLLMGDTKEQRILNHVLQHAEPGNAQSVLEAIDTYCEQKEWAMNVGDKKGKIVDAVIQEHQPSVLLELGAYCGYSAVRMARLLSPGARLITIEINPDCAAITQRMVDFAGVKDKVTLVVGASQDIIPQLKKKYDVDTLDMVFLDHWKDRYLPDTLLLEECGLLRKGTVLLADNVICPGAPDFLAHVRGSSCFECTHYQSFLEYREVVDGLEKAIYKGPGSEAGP
Nicotinamide N-methyltransferase (Homo sapiens), sequence (P40261 whole entry, looked up): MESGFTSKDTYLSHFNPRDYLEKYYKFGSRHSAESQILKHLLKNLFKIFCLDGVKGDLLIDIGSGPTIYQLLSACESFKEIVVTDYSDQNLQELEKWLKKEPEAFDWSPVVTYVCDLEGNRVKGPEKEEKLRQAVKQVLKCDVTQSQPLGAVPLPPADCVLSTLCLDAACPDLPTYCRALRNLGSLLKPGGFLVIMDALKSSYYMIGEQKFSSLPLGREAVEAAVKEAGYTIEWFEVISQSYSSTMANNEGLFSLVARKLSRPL
Glycine N-methyltransferase (Homo sapiens), sequence (Q14749 whole entry, looked up): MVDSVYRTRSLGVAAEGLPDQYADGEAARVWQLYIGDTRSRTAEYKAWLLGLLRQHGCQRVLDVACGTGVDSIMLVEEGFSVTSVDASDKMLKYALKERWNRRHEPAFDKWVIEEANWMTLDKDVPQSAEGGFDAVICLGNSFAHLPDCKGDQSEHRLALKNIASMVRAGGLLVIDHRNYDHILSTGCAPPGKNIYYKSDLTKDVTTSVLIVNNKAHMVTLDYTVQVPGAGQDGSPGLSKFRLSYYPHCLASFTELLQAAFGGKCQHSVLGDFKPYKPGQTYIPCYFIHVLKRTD

Compound | activity change, negative = inhibition [1] | activity change, negative = inhibition [2] | activity change, negative = inhibition [3] [%] | activity change, negative = inhibition [4] | activity change, negative = inhibition [5] | activity change, negative = inhibition [6]
COC(=O)c1ncn2c1C(=O)N(Cc1ccc(OC)cc1)C(C)(C(=O)NCc1ccccc1)C2 (stereo not drawn) | -12.8% (inactive) | -10.1% | -0.727 | -7.43% | -6.98% | -9.09%
Cc1cc2c(cc3n2CC(C)(C(=O)NC2CCCCC2)N(C2CCCCCC2)C3=O)o1 (stereo not drawn) | 3.65% (inactive) | 2.96% | 9.51 | 3.49% | -0.25% | -2.76%
Cc1cn(CCN2CCN(c3ccccc3-c3cc(C#N)cc(C(=O)NCCCN4CCCC4)c3)CC2)c2ccccc12 | -11% (active) and 25.9% (active) | 0.523% and -14.2% | 12 | -86.5% and -77.8% | -17.4% and 7.48% | -1.62% and 35.5%
Cc1ccc(Cn2c(=O)c3ccc(C(=O)NC(C)C)cc3n3c(=O)n(Cc4cccc(F)c4)nc23)cc1 | 6.38% (inactive) | 4.35% | 1.49 | 7.79% | 5.05% | 6.91%
CCc1cccc(NC(=O)Cn2c(=O)oc3cc(S(=O)(=O)N4CCC(C)CC4)ccc32)c1 | 0.729% (inactive) | -4.13% | 4.45 | -8.18% | -16.8% | -14.1%
CC1(C(=O)NC2CCCC2)Cn2c(cc3ccccc32)C(=O)N1c1ccc(F)cc1 (stereo not drawn) | 1% (inactive) | 0.736% | 0 | 3.74% | 5.9% | 0.017%
CCC1CCCCN1C(=O)Cn1c(=O)oc2cc(S(=O)(=O)N3CCCC3)ccc21 (stereo not drawn) | 1.3% (inactive) | -2.17% | 1.65 | -2.01% | 0.211% | -0.075%
O=C(Nc1ccc2ncnc(N3CCCCC3)c2c1)C1CCCCC1 | -91.5% (active) | -90.3% | -88.7 | -91.6% | -92.3% | -90.6%
Cc1cc(C(=O)N2CCCCCC2CN2CCC(C)CC2)nn1C (stereo not drawn) | -10.6% (inactive) | 0.743% | 0.856 | 0.525% | -2.25% | -1.05%
CCCCNC(=O)CCc1nnc2n(CC(C)C)c(=O)c3ccccc3n12 | 3.12% (inactive) | -1.98% | 4.49 | 5.26% | 4.71% | -0.917%
O=C(Nc1ccccc1Cl)N1CCn2cccc2C1Cc1ccccc1 (stereo not drawn) | 8.91% (inactive) | -4.49% | 0 | 0.539% | -1.29% | 1%
COc1ccc(CNc2nc3c(S(=O)(=O)c4ccc(C)cc4)nnn3c3ccccc23)cc1 | -0.038% (inactive) | -2.81% | 0.613 | 3.99% | 0% | -4.71%
COc1cc2ncnc(Nc3cccc(Cl)c3F)c2cc1OC(=O)N1CCN(C)C[C@H]1C | -20.9% (inactive) | -14.7% | 0.224 | -20.1% | -5.9% | -15.1%
